38 molecules from the supplement of paper PMC8699584 can be followed below.

The structures appear in SMILES notation. Values joined by “and” are separate entries in the source; they are usually repeats but may differ in a detail not shown here. Equal values may be shown once. Where a name gives a salt, the structure may show the parent alone. ± gives the standard deviation of the averaged measurements.

Assay [1] concerns Molm13. Put plainly: cell viability relative to DMSO control (bortezomib = 0%); higher = less growth inhibition. Conditions: 10 nM; 72 h. The method, boiled down: (§1)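 Acute myeloid leukemia cells were plated at 1000 cells per well in 50 µL onto a 679-compound library of approved and investigational agents in 384-well plates and exposed to a single 10 nM dose for 72 h, in duplicate. Cell viability was measured by CellTiter-Glo luminescence on an EnVision reader. Readings were scaled to percentages by per-plate linear regression, with DMSO-treated cells set at 100% and positive-control-treated cells at 0%.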

The test system of assay [2] is Mv4-11. The assay is described as above. Conditions: 10 nM; 72 h. The method, boiled down:
as §1

A word on the cell viability: it is a read-out of living cells in per cent, often relative to untreated cells.

Consider `CC(C)(C)c1ccc(S(=O)(=O)/C=C/C#N)cc1`, for which the cell viability in assay [1] worked out at 108 ± 16%; in assay [2], 98.9 ± 4.4%.
The matching figures for `CNCc1ccc(-c2cc(-c3nc(-c4ccc(S(=O)(=O)C(C)C)cc4)cnc3N)on2)cc1`: 106 ± 1.8% and 101 ± 18%.
The matching figures for `Cc1ccc(NC(=O)c2ccc(CN3CCN(C)CC3)cc2)cc1Nc1nccc(-c2cccnc2)n1` [Imatinib Mesylate (STI571)]: 105 ± 13% and 106 ± 7.4%.
Consider `CCCCOc1c(C(=O)c2c(F)cc(C)cc2F)c[nH]c2nncc1-2`, for which the figures for the cell viability in assay [1] and in assay [2] were 112 ± 1.9% and 107 ± 7%, respectively.
On the same counts, the results for `CCOc1cc2ncc(C#N)c(Nc3ccc(OCc4ccccn4)c(Cl)c3)c2cc1NC(=O)/C=C/CN(C)C` [Neratinib(HKI-272)] are 106 ± 20% and 100 ± 3.7%.
On the same counts, the results for `O=C1NC(=O)/C(=C/c2ccc(-c3ccc(F)cc3O)o2)S1` are 106 ± 2.7% and 95.5 ± 9.9%.
The matching figures for `CCCCCCCCCCCCCC#CC(=O)[C@@H]1COC(C)(C)N1C(=O)OC(C)(C)C`: 108 ± 11% and 132 ± 1.6%.
On to `O=C(c1ccc(F)c(F)c1Nc1ccc(I)cc1F)N1CC(O)([C@@H]2CCCCN2)C1` [Cobimetinib], for which the cell viability is 87.1 ± 14% in assay [1] and 103.3 ± 0.5% in assay [2].
As for `CCN(CC)CCCCNc1ncc2cc(-c3cc(OC)cc(OC)c3)c(NC(=O)NC(C)(C)C)nc2n1`, the cell viability in assay [1] is 114% and 117%; in assay [2], 113% and 119%.
`Cc1cncc2cccc(S(=O)(=O)N3CCCN(C(=O)CN)C[C@@H]3C)c12` [(S)-Glycyl-H-1152 (hydrochloride)]: the results for the cell viability in assay [1] and in assay [2] were 110 ± 9.1% and 97.4 ± 11%, respectively.
Consider `CCNc1nc(Nc2cc(F)c(C(=O)N3CCOCC3)cc2OC)ncc1C(F)(F)F`, for which the cell viability in assay [1] came to 105.79 ± 0.065%; in assay [2] it was 102.3 ± 0.71%.
For `Cc1cc(Nc2nc(N[C@@H](C)c3ccc(F)cc3)c(C#N)cc2F)n[nH]1`, the cell viability in assay [1] was determined as 123 ± 7.3%; in assay [2] it was 99.4 ± 3.3%.
The matching figures for `O=C(O)c1c[nH]c2c(ccc3ccccc32)c1=O`: 87 ± 11% and 106 ± 6.8%.
Consider `CC(C)(C)n1nc(Cc2cccc3ccccc23)c2c(N)ncnc21`, for which the values for the cell viability in assay [1] and in assay [2] were 106 ± 29% and 106 ± 3%, respectively.
Turning to `O=C1NCCCc2c1oc1ccc(O)cc21`, the cell viability in assay [1] worked out at 107 ± 1.9%; in assay [2], 104 ± 3.1%.
In the case of `C=CC(=O)Nc1cc(Nc2nccc(-c3cn(C)c4ccccc34)n2)c(OC)cc1N(C)CCN(C)C` [AZD-9291 mesylate], the cell viability was 102 ± 5.5% in assay [1] and 94.8 ± 6.1% in assay [2].
The matching figures for `CC1(C)CC[C@]2(C(=O)O)CC[C@]3(C)C(=CC[C@@H]4[C@@]5(C)CC[C@H](O[C@@H]6O[C@H](C(=O)O)[C@@H](O)[C@H](O[C@@H]7OC[C@@H](O)[C@H](O)[C@H]7O)[C@H]6O)C(C)(C)[C@@H]5CC[C@]43C)[C@@H]2C1` [Momordin Ic]: 87.4 ± 13% and 106 ± 5%.
On the same counts, the results for `Cc1cc(Nc2nn(-c3ccccc3)c(=O)c3ccccc23)n[nH]1` [Phthalazinone pyrazole] are 94.1 ± 9.4% and 101 ± 15%.
`NCCNS(=O)(=O)c1cccc2cnccc12` [H-9 (hydrochloride)]: the cell viability in assay [1] stood at 114 ± 24%; in assay [2] it was 111 ± 4.7%.
The matching figures for `C[C@H]1Oc2cc(cnc2N)-c2c(nn(C)c2C#N)CN(C)C(=O)c2ccc(F)cc21`: 115 ± 8.8% and 112 ± 19%.
On the same counts, the results for `O=C1NC(=O)/C(=C\c2ccc3nccnc3c2)S1` are 116 ± 13% and 104 ± 13%.
In the case of `CCCCCCCCCCCC(=O)NC[C@]1(C)CCC[C@]2(C)c3ccc(C(C)C)cc3CCC12` (stereo partly specified) [Lauric Acid Leelamide], the cell viability in assay [1] is 93 ± 7.2%; in assay [2] it was 104 ± 12%.
The matching figures for `Cc1cn(-c2cc(NC(=O)c3ccc(C)c(Nc4nccc(-c5cnccn5)n4)c3)cc(C(F)(F)F)c2)cn1` [Radotinib]: 100 ± 2.6% and 107 ± 13%.
On the same counts, the results for `CN(C)C(=O)c1cc2cnc(Nc3ccc(N4CCNCC4)cn3)nc2n1C1CCCC1` are 113 ± 12% and 113 ± 12%.
The matching figures for `Nc1ncnc2c1c(-c1cccc(OCc3ccccc3)c1)cn2C1CC(CN2CCCC2)C1` (stereo unspecified): 103 ± 13% and 96.5 ± 2.5%.
For `Cc1cc(CN2CCN(c3c(Br)cnc4nc(-c5ccc(N6CCN(C)CC6)cc5)[nH]c34)CC2)no1`, the cell viability was 85.6 ± 1.8% in assay [1] and 95.3 ± 3.4% in assay [2].
The matching figures for `O=C(Nc1ccc(-c2ccnc(Nc3ccc(N4CCOCC4)cc3)n2)cc1)C1CCCN1` (stereo unspecified): 107 ± 16% and 95.7 ± 4.2%.
`Cc1ncc(-c2ccnc(Nc3ccc(S(C)(=O)=O)cc3)n2)n1C(C)C`: the figures for the cell viability in assay [1] and in assay [2] were 102 ± 14% and 122 ± 13%, respectively.
The matching figures for `CNC(=O)c1cccc(-c2ccc3c(N4CCOC[C@@H]4C)nc(N4CCOC[C@@H]4C)nc3n2)c1`: 83.69 ± 0.63% and 98.5 ± 20%.
On the same counts, the results for `C=CC(=O)Nc1cc(Nc2nccc(-c3c[nH]c4ccccc34)n2)c(OC)cc1N(C)CCN(C)C` are 104 ± 7.9% and 121 ± 6.1%.
The matching figures for `Cc1oncc1C(=O)Nc1ccc(C(F)(F)F)cc1` [Leflunomide]: 91.3 ± 23% and 118 ± 29%.
As for `COc1cc2ncnc(Oc3cccc(NC(=O)Nc4cc(C(C)(C)C(F)(F)F)on4)c3)c2cc1OC`, the cell viability in assay [1] turned out to be 115 ± 3.7%; in assay [2], 113 ± 17%.
On the same counts, the results for `CC(C)(C)Cn1c(N)nc2ccc(-c3[nH]c(C(C)(C)C)nc3-c3ccc(F)cc3)nc21` are 100 ± 12% and 84.9 ± 21%.
For the molecule `CC#CC(=O)N1CCC[C@H]1c1nc(-c2ccc(C(=O)Nc3ccccn3)cc2)c2c(N)nccn12` [Acalabrutinib], the cell viability amounted to 111 ± 8.4% in assay [1] and 125.6 ± 1.1% in assay [2].
The matching figures for `Cc1c(CN2CCN(S(C)(=O)=O)CC2)sc2c(N3CCOCC3)nc(-c3cnc(N)nc3)nc12`: 106 ± 16% and 107 ± 9.6%.
Consider `C[C@H](Nc1ncnc2nc[nH]c12)c1cc2cccc(Cl)c2c(=O)n1-c1ccccc1` [Duvelisib (IPI-145, INK1197)], for which the cell viability in assay [1] stood at 111 ± 14%; in assay [2] it was 111 ± 15%.
On the same counts, the results for `CC(C)=CCC[C@](C)(O[C@@H]1O[C@H](CO)[C@@H](O)[C@H](O)[C@H]1O)[C@H]1CC[C@]2(C)[C@@H]1[C@H](O)C[C@@H]1[C@@]3(C)CC[C@H](O)C(C)(C)[C@@H]3[C@@H](O[C@@H]3O[C@H](CO)[C@@H](O)[C@H](O)[C@H]3O[C@@H]3OC[C@@H](O)[C@H](O)[C@H]3O)C[C@]12C` [Notoginsenoside R1] are 110 ± 13% and 105 ± 7.3%.
As to `CNC(=O)c1ccc(Nc2ncc(C(F)(F)F)c(NCc3nccnc3N(C)S(C)(=O)=O)n2)cc1`, the cell viability in assay [1] is 90.2 ± 16%; in assay [2], 99.5 ± 3.4%.
